# Experimental data taken from PubChem BioAssay (NCI).
# About 83,000 compounds went through this panel and 20% of them were active in at least one assay; those are over-represented in the sample as a whole.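 The endpoint reported here, percent growth, reads 100 for growth as untreated, 0 for no net growth and -100 for all cells dead.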 Values without a mark were called inactive. The source made the active and inactive calls. The calls were made as follows: active = growth percent below 10; inactive = the rest.
# Assays:
# Experiment in all cases: NCI-60 one-dose screen, 48 h (100 = growth as untreated, 0 = no growth, -100 = all killed)
# Conditions in all cases: 10 µM unless noted
# SR leukemia = system: SR leukemia
# RPMI-8226 leukemia = system: RPMI-8226 leukemia
# OVCAR-8 ovarian = system: OVCAR-8 ovarian
# OVCAR-5 ovarian = system: OVCAR-5 ovarian
# OVCAR-4 ovarian = system: OVCAR-4 ovarian
# SK-OV-3 ovarian = system: SK-OV-3 ovarian
# IGROV1 ovarian = system: IGROV1 ovarian
# OVCAR-3 ovarian = system: OVCAR-3 ovarian
# HS 578T breast = system: HS 578T breast
# NCI/ADR-RES ovarian = system: NCI/ADR-RES ovarian
Compound,growth (SR leukemia),growth (RPMI-8226 leukemia),growth (OVCAR-8 ovarian),growth (OVCAR-5 ovarian),growth (OVCAR-4 ovarian),growth (SK-OV-3 ovarian),growth (IGROV1 ovarian),growth (OVCAR-3 ovarian),growth (HS 578T breast),growth (NCI/ADR-RES ovarian)
O=S(=O)(NCCCNc1nccc(-c2c(-c3ccc(F)c(O)c3)nc3sccn23)n1)c1ccccc1,33.9%,40.3%,54.2%,113%,75.6%,78%,65%,66%,72.8%,100%
CC(C)(C)CC(C)(C)NC(=O)Nc1ncccc1OCc1ccccc1,89.4%,84.9%,99.4%,91.6%,84.3%,104%,93.9%,98.5%,106%,86.2%
COc1ccc(-c2cc(-c3ccc(Cl)cc3)c(C#N)c(=O)n2Cc2ccc(C(=O)Nc3ccccc3N)cc2)cc1,40.9%,57.1%,92.8%,96.7%,76.3%,92.6%,78.3%,42.6%,46.2%,71.2%
O=C(C[C@]1(O)C(=O)Nc2ccccc21)c1cccc(C(F)(F)F)c1,96.7%,88.7%,95.1%,81.4%,91.3%,75.8%,67.6%,77.9%,90.3%,94.7%
CCOc1nc(-c2ccccc2)cc2c(O)c(C(=O)N/N=C/c3ccccc3)[nH]c(=O)c12,95.2%,97.6%,106%,111%,119%,109%,36%,103%,104%,104%
Nc1n[nH]c2cccc(C#Cc3cccc(NC(=O)c4cc(F)cc(C(F)(F)F)c4)c3)c12,60.5%,63.8%,94.2%,70.8%,90.5%,114%,25.5%,80.7%,36.8%,93.1%
COc1ccccc1N1CCCCC1,112%,101%,110%,86.2%,109%,100%,101%,114%,101%,106%
COc1ccc2c(c1OC)CO[C@@H]2[C@H]1c2c(cc3c(c2OC)OCO3)CCN1S(=O)(=O)c1cn(C)cn1,23.7%,16.5%,20.4%,35.1%,51.5%,22.2%,24.7%,-35.3% (active),15.5%,3.64% (active)
Cc1ccc(C[P+](c2ccccc2)(c2ccccc2)c2ccccc2)cc1,-3.87% (active),-17.6% (active),15.6%,7.45% (active),1.45% (active),6.84% (active),18.7%,5.95% (active),8.62% (active),93.5%
Oc1c(I)cc(I)cc1CNCc1ccccn1,22.1%,30.9%,13.8%,61.9%,22.8%,28%,24.4%,20.3%,57.9%,10.3%
C=C(C)[C@@H]1CC[C@]2(CO)CC[C@]3(C)[C@H](CC[C@@H]4[C@@]5(C)CC[C@H](NCO)C(C)(C)[C@@H]5CC[C@]43C)[C@@H]12,-29.5% (active),-42% (active),-43.8% (active),-91.2% (active),-93.7% (active),-87.5% (active),-94.1% (active),-81.9% (active),-58.3% (active),-53.6% (active)
COCCOc1cc2ncnc(N3CCN(c4ncc(S(=O)(=O)N5CCCCC5)cn4)CC3)c2cc1OCCOC,72.9%,90.2%,97%,114%,105%,123%,99.2%,114%,114%,97.6%
N#CC1=C(N)Oc2c(sc3c(Br)cccc23)C1c1ccc(Cl)cc1 (stereo not given),4.58% (active),12.6%,23%,26.3%,61.2%,27.1%,27.2%,0.89% (active),26.4%,0.969% (active)
C=CCc1c(O)c(C(=O)/C=C/c2ccccc2)c(OC)c2ccoc12,20.6%,6.17% (active),29.6%,90.5%,49.1%,74.4%,54.7%,13.7%,66.1%,21%
COc1ccc(/C=C(\C#N)n2nnc3cc(Cl)ccc32)cc1,19%,8.04% (active),12.6%,-33.7% (active),25.5%,44.4%,3.88% (active),-35.8% (active),-8.59% (active),-11.6% (active)
COc1c(B(O)O)cccc1-c1cc(C)c2c(ccc3[nH]ncc32)n1,27.5%,68.7%,64.1%,72.1%,122%,59.3%,59.1%,113%,8.78% (active),83.3%
COC(=O)c1c(C)nc(C)c2c1C(=O)C(Br)=C(NCc1ccccc1)C2=O,27%,41.1%,4.6% (active),61.5%,-57.3% (active),109%,18%,-12.7% (active),76%,3.37% (active)
C=C1C(=O)O[C@H]2[C@H]1CC/C(Cn1cc(-c3ccccc3)nn1)=C\CC[C@@]1(C)O[C@@H]21,3.11% (active),-20.5% (active),5.7% (active),-2.95% (active),35.9%,107%,6.52% (active),-84.3% (active),81.1%,43.6%
COc1ccc(C(=O)N2c3ccccc3Sc3ccccc32)c(OC)c1,22.4%,16.2%,27.9%,47.8%,57.1%,36.9%,52.5%,-28% (active),14.7%,-0.356% (active)
CCCCCCCCCCC(CN(CC)CC)C(O)c1ccccc1 (stereo not given),-17.6% (active),9.59% (active),53.6%,49.7%,47.5%,54.9%,40.7%,37.7%,45%,33.6%
CCC(=O)Oc1ccc(-c2ccccc2)cc1Br,107%,104%,106%,104%,105%,120%,112%,114%,115%,110%
CCCCCCCCCCCCCCCCOCCCOP(=O)(O)C1CCCN(O)C1=O (stereo not given),7.77% (active),10.9%,23.8%,20%,16.5%,34.4%,-2.28% (active),17.3%,83.1%,8.85% (active)
COc1cc(C2CC(c3ccc(Nc4nc(Nc5ccc(Cl)cc5)nc(Nc5ccc(Cl)cc5)n4)cc3)=NN2C(C)=O)cc(OC)c1OC (stereo not given),72.7%,32%,107%,92.8%,97.3%,126%,85.7%,105%,122%,92.7%
C=CCn1c(C)nc2ccc(Nc3nc(Nc4ccc5nc(C)n(CC=C)c5c4)c4ccccc4n3)cc21,-57.2% (active),-43.3% (active),-48.6% (active),25.1%,-93.3% (active),-63.7% (active),-47.5% (active),-95.4% (active),-41.4% (active),53.5%
Cc1cc(C)c2c(c1)N(C)c1ncnc(-n3cnc4cc(C)ccc43)c1CC2C (stereo not given),4.51% (active),9.87% (active),17.1%,76.6%,61.5%,3.2% (active),44.7%,8.19% (active),25.1%,14.6%
Cc1ccccc1/C=C/C(=O)c1cccc(OCCCOc2cccc(C(=O)/C=C/c3ccccc3C)c2)c1,25.8% [3 µM],-23.2% [3 µM] (active),101% [3 µM],126% [3 µM],84.6% [3 µM],109% [3 µM],102% [3 µM],99.4% [3 µM],99.7% [3 µM],101% [3 µM]
